The values that follow come from PubChem BioAssay AID1851 (National Center for Advancing Translational Sciences (NCATS), 2009).

By AC50 is commonly meant the concentration giving half of the maximal activity seen.

Screen size: about 16,000 compounds; about 5,700 (36%) were called active. Roughly 24% stayed inconclusive and do not appear here. Some of the results follow. Values without a mark were called inactive. The call rests on the fitted dose curve; in most records, active means well fitted curve in the direction sought with a large enough effect; inconclusive means small, poorly fitted or top-dose-only effect, or effect the other way; inactive means no such curve, though single readings can be large or run the other way.
On the % scale 0 is the no-effect control and ±100 the full control effect.

Chain of Cytochrome P450 1A2 (Homo sapiens) (P05177 whole entry, looked up): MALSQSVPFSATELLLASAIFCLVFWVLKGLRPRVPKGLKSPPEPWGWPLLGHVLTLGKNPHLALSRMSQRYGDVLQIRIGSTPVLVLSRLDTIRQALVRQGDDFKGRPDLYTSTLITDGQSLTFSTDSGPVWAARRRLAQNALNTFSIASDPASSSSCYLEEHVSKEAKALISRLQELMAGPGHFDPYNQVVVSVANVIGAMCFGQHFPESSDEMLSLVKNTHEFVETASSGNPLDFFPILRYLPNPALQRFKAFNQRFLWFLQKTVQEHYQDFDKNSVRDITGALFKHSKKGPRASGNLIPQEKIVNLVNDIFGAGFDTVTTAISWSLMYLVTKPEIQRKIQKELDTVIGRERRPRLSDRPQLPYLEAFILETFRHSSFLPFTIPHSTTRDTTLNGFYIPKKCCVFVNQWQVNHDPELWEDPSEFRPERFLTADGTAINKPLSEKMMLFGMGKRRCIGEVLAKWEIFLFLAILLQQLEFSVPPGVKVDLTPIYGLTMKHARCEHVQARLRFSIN

This test has as its target Cytochrome P450 1A2 (Homo sapiens) (UniProt P05177). As to the kind of experiment: Cytochrome panel assay with activity outcomes. The settings on record: recombinant CYP, pro-luciferin dealkylation, luminescence, p450-cyp1a2; series mostly up to 57.1 µM; activity, negative = inhibition: at the top concentration.
For `CS(=O)(=O)Nc1cccc(-c2nc(Nc3ccc(F)cc3)c3ccccc3n2)c1`, the AC50 is 794 nM (active).

Turning to `CC(C)(CO)[C@H](O)C(=O)NCCCO`, the AC50 entry is “inactive”.

For the molecule `Cc1cc(C)cc(-n2nnnc2-c2cn(C)nc2C(F)(F)F)c1`, the “activity, negative = inhibition” value is -26.4%.

Turning to `CCOC(=O)c1cnc(-c2ccccc2)nc1Oc1ccc(Cl)cc1`, the concentration at half-maximal activity (AC50) was 200 nM (active).

As to `CC(=O)Nc1ccc(NC(=O)C2CCN(S(=O)(=O)c3cccc4nonc34)CC2)cc1`, the “activity, negative = inhibition” value was -2.52%.

With `Cc1nc([N+](=O)[O-])c(N2CCN(C)CC2)n1Cc1ccccc1`, the “activity, negative = inhibition” value was -2.13%.

Regarding `Cc1c2c(nc3ccccc13)-c1cccc(=O)n1C2`, the AC50 was 100 nM (active).

Regarding `COc1ccc(-n2c(=O)c(C)nc3cnc(OC)nc32)cc1`, the “activity, negative = inhibition” value was -21.9%.

Regarding `CCO/C(C)=N/n1c2nc3ccccc3nc2c2c(=O)n(CC(C)C)c(C)nc21`, the “activity, negative = inhibition” value was -20.5%.

As to `CCc1ccc(OCC(=O)NNC(=O)CSc2ncnc3sc(C)c(C)c23)cc1`, the “activity, negative = inhibition” value was -21.4%.

For `CS(=O)(=O)Nc1cccc(-c2ccc3ncnc(N4CCOCC4)c3c2)c1`, the concentration at half-maximal activity (AC50) was 12600 nM (active).

With `CCOc1ccc(-c2cc(CCCC(=O)NCCc3ccc(OC)c(OC)c3OC)no2)cc1`, the AC50 is 63.1 nM (active).

`Cn1cccc1C(=O)N1CCC[C@@]2(CCN(c3ccccc3)C2)C1`: the concentration at half-maximal activity (AC50) was 12600 nM (active).

`COc1ccc(-n2cccc2C=O)cc1OC`: the AC50 is 14100 nM (active).

As for `CCN(CC)[C@@H](C)CN1c2ccccc2Sc2ccccc21`, the AC50 was 501 nM (active).

Turning to `C(=N\Nc1nc(Nc2ccccc2)nc(N2CCOCC2)n1)/c1c[nH]c2ccccc12`, the concentration at half-maximal activity (AC50) was 10000 nM (active).

Consider `O=c1nc(-c2ccccc2)n(-c2ccccc2)c2ncccc12`, for which the “activity, negative = inhibition” value is -20.5%.

Regarding `C[C@@]12CCC(=O)C=C1CC[C@@H]1[C@@H]2[C@H](O)C[C@]2(C)[C@@H]1CC[C@]2(O)C(=O)COC(=O)CCC(=O)O`, the “activity, negative = inhibition” value was 1.05%.

`O=C(Cc1ccccc1)N/N=C\c1ccc(Br)o1`: the AC50 is 4470 nM (active).

Take `CCC(=O)Nc1cccc(NC(=O)c2cccc([N+](=O)[O-])c2)c1`: the half-maximal activity concentration (AC50) is 7080 nM (active).

On to `COc1cccc(Cn2c(=O)c(-c3ccccc3)nc3cnc(N4CCN(C)CC4)nc32)c1`, for which the “activity, negative = inhibition” value is -20.3%.

As for `CCOC(=O)c1ccc2nc(C)c(CCC(C)=O)c(Cl)c2c1`, the half-maximal activity concentration (AC50) was 8910 nM (active).

Take `O=C(O)c1nnsc1COCc1ccccc1`: the “activity, negative = inhibition” value is -12.2% [at 11.4 µM].
